# Results filed as inconclusive are left out. A number with no mark means an inactive call. The source made the active and inactive calls. Calls come from the whole dose curve; as a rule, active = well fitted cell-killing curve with a large enough effect; inconclusive = small, poorly fitted or top-dose-only effect, or effect the other way; inactive = flat fitted curve, though single readings scatter.
# Tested on: CAOV3
# Assay: Primary qHTS to identify gynecologic anti-cancer compounds using libraries of approved drugs and bioactive compounds (AID 1345084); note: nearly all actives have a fitted effect of over 55% in size
# Settings: Gynecologic cancer cell panel viability, ATPlite luminescence, 48 h; series mostly up to 57.5 µM; activity change, negative = cytotoxicity: at the top concentration
# Description: National Center for Advancing Translational Sciences [NCATS] Assay Overview: Chemotherapeutic drug responses vary from cancer to cancer and from patient to patient. These variations could be caused by a number of factors including patient genomic background, tumor mutations, tumor heterogeneity, and aspects of drug treatment. Chemotherapeutic drug resistance is also a common issue and can lead to ineffective treatment and patient death. Here we have profiled the cell killing effects of thousands of compounds to characterize the responses in three gynecological cancers, identify cancer-selective compounds, and understand the diversity of responses to these compounds from pan-cancer suppressors to single cell line selective compounds. In this assay, we screened a 7,914 compound drug library that included approved drug and bioactive compounds in six ovarian, three cervical, and […] placental cancer cell lines using the ATPlite assay for cell viability. […] The cervical cancer cell lines included HeLa, Ca Ski, and C-33 A. The placental cancer cell lines included JEG-3. HEK 293T cells were used as the control cell line to determine the selectivity index. ATPlite is a luminescence based assay reliant on the conversion of a luciferase substrate to light in the presence of ATP. As a cytotoxic compound will suppress growth and decrease the number of cells, the concentration of ATP will decrease, and less light signal will be detected in the well.
# Assay Protocol Summary: 1,000 cells in 4 uL of media were dispensed into white, solid bottom 1536-well plates using a Multidrop Combi (Thermo Scientific). The Assay plates were incubated for 16 hours at 37 C with 5% CO2 in assay plates, followed by the addition of 23 nL of DMSO or drug dissolved in DMSO. Each compound was assayed in five concentrations (0.092, 0.46, 2.3, 11.5, and 57.5 uM), using the automated Wako 1536 Pin Tool workstation and incubated at 37 C with 5% CO2 48 hours. 4 uL of ATPlite, the ATP monitoring reagent, was then added to the each well of the assay plates using the Multidrop Combi reagent dispenser followed by incubation for 15 minutes at room temperature. The resulting luminescence was measured using the ViewLux plate reader.
# % is set by controls: 0 for no effect and ±100 for the full control effect.
Compound,"activity change, negative = cytotoxicity",Potency
COc1cc(C(=O)N2CCCCCCC2)cc(OC)c1OC,1.77%,–
CCCCCCCCCCCCOCCOCCOCCOCCOCCOCCOCCOCCOCCO,-9.3%,–
CCC1NC(=O)c2cc(S(N)(=O)=O)c(Cl)cc2N1 (stereo not given),-11.6%,–
O=C(CCN1CCN2CCCC2C1)N1c2ccccc2Sc2ccc(Cl)cc21 (stereo not given),1.75% [at 25.3 µM],–
CCCCCCCCCCCCCCCCO,-4.36%,–
CC(C)CCCC(C)N (stereo not given),-0.466%,–
NCCNc1cccc2ccccc12,-29.6%,–
CCCN(CCc1cccs1)[C@H]1CCc2c(O)cccc2C1,-9.2%,–
C=C1c2cccc(O)c2C(O)=C2C(=O)[C@]3(O)C(O)=C(C(N)=O)C(=O)[C@@H](N(C)C)[C@@H]3[C@@H](O)[C@H]12,-0.26%,–
COc1ccc2c(c1)c1c3n2CCN(C)C3=NCC1,9.32%,–
COc1ccc(C(=O)c2ccccc2)c(O)c1,1.86%,–
CC(C)Nc1cccnc1N1CCN(C(=O)c2cc3cc(NS(C)(=O)=O)ccc3[nH]2)CC1,10.5%,–
NC(=O)C1(N2CCCCC2)CCN(CCCC(=O)c2ccc(F)cc2)CC1,6.13%,–
CC(=C(CCOC(=O)C(C)C)SSC(CCOC(=O)C(C)C)=C(C)N(C=O)Cc1cnc(C)nc1N)N(C=O)Cc1cnc(C)nc1N,-7.83%,–
O=C1C(=O)c2ccccc2C(O)=C1C1CCC(c2ccc(Cl)cc2)CC1 (stereo not given),10.2%,–
CCN(CC)CCOC(=O)C1(c2ccccc2)CCCC1,-7.74%,–
CNCCc1ccccn1,5.63%,–
CCCCN1C[C@H](O)[C@@H](O)[C@H](O)[C@H]1CO,-2.39%,–
O=C1C(O)=C(O)C(=O)C(O)=C1O,-3.8%,–
CCOC(=O)[C@H](CCc1ccccc1)N[C@@H](C)C(=O)N1[C@H](C(=O)O)C[C@@H]2CCC[C@@H]21,0.341%,–

Compound,"activity change, negative = cytotoxicity",Potency
Clc1cccc(C(c2ccc3nc[nH]c3c2)n2ccnc2)c1 (stereo not given),18.7%,–
CC(C)[N+](C)(C)CC(O)COc1cccc2ccccc12 (stereo not given),-10.2%,–
O=C(Oc1cccc2cccnc12)c1ccccc1,-6%,–
OC(C#CCN1CCCC1)(c1ccccc1)c1ccccc1,0.442%,–
Cc1ccc(O)c([C@H](CCN(C(C)C)C(C)C)c2ccccc2)c1,-29.5%,–
O=C1[C@H](CC[C@H](O)c2ccc(F)cc2)[C@@H](c2ccc(O)cc2)N1c1ccc(F)cc1,–,inactive
NC1CCN(c2nc3c(cc2F)c(=O)c(C(=O)O)cn3-c2ccc(F)cc2F)C1 (stereo not given),-17.4%,–
COc1cc(N)c(Cl)cc1C(=O)NC1CCN(Cc2ccccc2)CC1,-2.46%,–
CC(=O)Nc1ccc(S(=O)(=O)Nc2ccc([N+](=O)[O-])cc2)cc1,13.6%,–
COc1cc(NS(=O)(=O)c2ccc(N)cc2)ncn1,-0.881%,–
CCCCC(CC)COC(=O)/C=C/c1ccc(OC)cc1 (stereo not given),-4.97%,–
CCCCCCCCCCCCSCCOCCO,-1.97%,–
C=C[C@H]1CN2CC[C@H]1C[C@H]2[C@H](O)c1ccnc2ccc(OC)cc12,-35.1%,–
C[N+]1(CC2COC(c3ccccc3)(C3CCCCC3)O2)CCCCC1 (stereo not given),-29.6%,–
CC(=O)Nc1ccc(OC(=O)c2ccccc2OC(C)=O)cc1,9.6%,–
CN(C)CCC[C@@]1(c2ccc(F)cc2)OCc2cc(C#N)ccc21,-10.1%,–
CC(O)Cn1cnc2c1c(=O)n(C)c(=O)n2C (stereo not given),1.53%,–
COc1ccc(S(=O)(=O)N2c3ccc(Cl)cc3[C@@](O)(c3ccccc3Cl)[C@H]2C(=O)N2CCC[C@@H]2C(N)=O)cc1OC,-5.48%,–
O=C(NC1CCN(CCc2c[nH]c3ccccc23)CC1)c1ccccc1,6.44%,–
CO[C@]12C[C@@H](COC(=O)c3cncc(Br)c3)CN(C)[C@@H]1Cc1cn(C)c3cccc2c13,22%,–
